Among the data in PubChem BioAssay AID463195 (Sanford-Burnham Center for Chemical Genomics, 2010) are inhibition values, retold here.

In all, about 330,000 compounds went through this assay and about 4,600 (1.4%) were called active.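 How the source made its calls: active means inhibition of 40% or more at the single tested concentration; inactive means the rest.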 What follows is part of a selection rich in actives, with near analogues and random picks from the rest.

The experiment is described as follows: growth inhibitors of isogenic TIM10 control yeast, primary screen, counter-screen for tim10-1 yeast inhibitor project, luminescence, uHTS (AID 463195).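 Further: wild-type TIM10 isogenic control strain grown at permissive 25 °C; 0% = DMSO yeast wells and 100% = minimal medium wells without yeast.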 Particulars: S. cerevisiae TIM10 strain growth, BacTiter-Glo luminescence, 24 h; at 10 µM; hits give high values.
Usually inhibition stands for the drop in the measured response relative to a control, in per cent. In the case of `Cc1ccc(C(=O)N2CC(=O)Nc3ccc(F)cc3C2c2ccc(F)cc2)cc1` (stereo unspecified), the inhibition is 20.6% (inactive).

Take `O=C1c2ccccc2S(=O)(=O)N1CC(O)Cn1c2ccccc2c2ccccc21` (stereo unspecified): the inhibition was 79.5% (active).

In the case of `Cc1cccc(C)c1NC(=O)N1CC(C)OC(C)C1` (stereo unspecified), the inhibition is -0.538% (inactive).

Regarding `Cc1ccc(OCC(=O)Nc2cccc3c2CCCC3)cc1C`, the inhibition was 28.1% (inactive).

For the molecule `O=C(Nc1cccc(S(=O)(=O)N2CCCC2)c1)c1cncc(Br)c1`, the inhibition is 97% (active).

For the molecule `CN(CC(=O)Nc1ccccc1C(F)(F)F)C(=O)Cc1ccccc1F`, the inhibition was 12.1% (inactive).

`COC(C[C@H](O)CC(=O)[C@@H](C)OCc1ccccc1)OC`: the inhibition was 8.38% (inactive).

Take `Cc1nn(-c2ncc(C(F)(F)F)cc2Cl)c(=O)n1-c1ccccc1`: the inhibition is 10.6% (inactive).

For the molecule `COc1ccccc1-c1nnc(-c2ccc(F)cc2)o1`, the inhibition was 14.8% (inactive).

For the molecule `Cc1cccc([C@@H]2[C@@H]3C(=O)N(Cc4ccccc4)C(=O)[C@@H]3[C@]3(C)C(=O)N(c4ccc(Br)cc4)C(=O)N23)c1`, the inhibition is 4.22% (inactive).

On to `CSC1=N/C(=C\C=C\c2cccs2)C(=O)S1`, for which the inhibition was 46.2% (active).

As to `Oc1c(Cl)cc(Cl)cc1/C=N/c1ncn[nH]1`, the inhibition was 23.9% (inactive).

Regarding `CSc1nc2nc(-c3cccc(C(F)(F)F)c3)ccn2n1`, the inhibition is -28% (inactive).

For the molecule `O=C(Nc1ccc(Cl)c(Cl)c1)N1CC=C(c2ccccc2)CC1`, the inhibition was 48.1% (active).

As to `c1ccc(-c2nc(NCc3ccco3)c3ccccc3n2)cc1`, the inhibition is 49.9% (active).

As to `Cc1ccc(-c2nn(C(C)(C)C)c3ncnc(N)c23)cc1`, the inhibition is 46.3% (active).

Turning to `Cc1nc2sc(C(=O)c3ccccc3)c(N)c2c2c1CCCC2`, the inhibition was 41.5% (active).

Consider `COc1ccc(C(=O)COC(=O)c2ccc3ccccc3n2)cc1`, for which the inhibition is 37.3% (inactive).

Take `CCCn1c(C)cc(-c2csc(NC(=O)CCc3nc4ccccc4c(=O)[nH]3)n2)c1C`: the inhibition was -24.7% (inactive).

For the molecule `COCCCNC(=O)/C(C#N)=C/c1c(N2CCCCCC2)nc2ccccn2c1=O`, the inhibition was -2.43% (inactive).

Turning to `c1ccc(C2=Nc3cccc4cccc(c34)N2)cc1`, the inhibition was 42.2% (active).

For the molecule `COCCNC(=S)N(CCc1c(C)[nH]c2ccc(C)cc12)Cc1cccnc1`, the inhibition is -1.03% (inactive).

For `CCCCn1c(N)c(N(CCOC)C(=O)c2cccc(S(=O)(=O)N3CCCCC3)c2)c(=O)[nH]c1=O`, the inhibition was -2.98% (inactive).

For `O=Cc1c(N2CCN(c3cccc(Cl)c3)CC2)nc2ccccn2c1=O`, the inhibition is 40.1% (active).

On to `COc1ccc(-n2cc(-c3ccccc3)c3c(=S)nc[nH]c32)cc1`, for which the inhibition was 33.8% (inactive).

As to `N#C/C(=C\c1ccccc1C(F)(F)F)C(=O)Nc1ccccc1F`, the inhibition was 47.5% (active).

Consider `COc1ccc(CN2CCNC(=O)C2CC(=O)N(C)Cc2ccccn2)cc1OC` (stereo unspecified), for which the inhibition was 10.2% (inactive).

`O=C(c1ccccn1)c1ncc(C(F)(F)F)cc1Cl`: the inhibition is -12.3% (inactive).

Regarding `COc1ccc(CCNC(=O)c2cnc(Cl)c(Cl)c2)cc1`, the inhibition was -23.1% (inactive).

As to `S=C(NCC1COc2ccccc2O1)Nc1ccc(Br)cc1` (stereo unspecified), the inhibition was -1.91% (inactive).

Turning to `Cc1cc(Cl)ccc1OCc1nc(-c2ccncc2)no1`, the inhibition is -5.93% (inactive).

Consider `CCn1nnc(NC(=O)c2cc(Cl)c(OC)c(Cl)c2)n1`, for which the inhibition is -27.2% (inactive).

For the molecule `Cc1cc(=O)n2nc(N3CCCC(C(=O)N4CCN(C)CC4)C3)sc2n1` (stereo unspecified), the inhibition was 2.79% (inactive).

Consider `O=C1c2ccccc2S(=O)(=O)c2cc(N3CCN(c4ccccn4)CC3)ccc21`, for which the inhibition was -6.37% (inactive).

Take `COc1ccc(CS(=O)/C(Cl)=C(/Cl)C(=O)Nc2ccc(OC)nc2)cc1` (stereo unspecified): the inhibition is 88.3% (active).

In the case of `O=C(NCc1cccnc1)c1cnc2ccccc2n1`, the inhibition is 3.89% (inactive).

Turning to `O=C(CSc1cccc[n+]1[O-])c1ccc(Cl)cc1`, the inhibition was 1.21% (inactive).

For `O=[N+]([O-])c1cccc2ncccc12`, the inhibition was -18% (inactive).

On to `CC1CC(C)(C)NC(=S)N1CCC(=O)N1CCN(Cc2ccccc2)CC1` (stereo unspecified), for which the inhibition is -2.23% (inactive).

Regarding `Cn1c(-c2sccc2OCc2cccc(C(F)(F)F)c2)n[nH]c1=S`, the inhibition is 42.2% (active).

For the molecule `Cc1ccc(Nc2nc(C)cc(C)c2C(N)=O)cc1`, the inhibition is 6.89% (inactive).

For `COc1cccc(-n2c(=S)sc3c(=O)n(-c4ccccc4C)c(SCC(=O)O)nc32)c1`, the inhibition is 8.02% (inactive).

As for `O=C(CNS(=O)(=O)c1ccc(Br)s1)N1CCN(C(=O)c2ccco2)CC1`, the inhibition was -4.25% (inactive).

As to `COc1ccc(C(CNC(=O)COc2ccccc2OC)N2CCCCC2)cc1` (stereo unspecified), the inhibition was 0.651% (inactive).

Consider `CCN(CC(=O)NC(C)C)C(=O)c1cc(S(=O)(=O)N2CCCCC2)ccc1N1CCCCC1`, for which the inhibition is -4.18% (inactive).

Consider `CSc1ccc(CN(C)CC(=O)NCc2ccc(F)cc2)cc1`, for which the inhibition was -1.15% (inactive).

In the case of `COCCn1c(CN2CCC(Cc3ccccc3)CC2)nc2c1c(=O)n(C)c(=O)n2C`, the inhibition is -0.058% (inactive).

As to `CCc1ccc(NC(=O)NC(C)c2ccc3c(c2)OCO3)cc1` (stereo unspecified), the inhibition is 6.53% (inactive).

Regarding `CCN(CC)P(=O)(Nc1ccc(SC(F)F)cc1)c1ccc(N(C)C)cc1NC(=O)c1ccco1` (stereo unspecified), the inhibition is 19% (inactive).

With `O=C(O)c1cccc2c1C(=O)N(C1CCCCC1)C2`, the inhibition is 17.6% (inactive).

Take `N=c1n(Cc2ccc(Cl)cc2)c2ccccc2n1CC(O)c1ccco1` (stereo unspecified): the inhibition is 4.4% (inactive).

Regarding `COc1ccc(C)cc1NC(=O)C(Sc1ccccc1)c1ccccc1` (stereo unspecified), the inhibition is 2.49% (inactive).

In the case of `Oc1cccc2ccc(/C=C/c3ccc(Br)s3)nc12`, the inhibition was 15.2% (inactive).

With `CC(=O)c1c(Nc2ccccc2)sc(C(=O)c2ccccc2)c1C`, the inhibition is -7.77% (inactive).

In the case of `O=C(Cc1ccc(-n2c(=O)c3sccc3n(Cc3ccc(F)cc3)c2=O)cc1)NCc1ccco1`, the inhibition was 8.88% (inactive).

For the molecule `CC(C)(C)OC(=O)C[C@@H]1C/C=C\C[C@@H](CC(=O)NCCO)C(=O)N[C@H](Cc2c[nH]c3ccccc23)COC1=O`, the inhibition was -3.29% (inactive).
